Shown are actives, neighbours in structure and some others; about 9% of the full set was active somewhere.
ALDH1A1 inh: inhibitors of human aldehyde dehydrogenase 1A1; Potency, µM (series often up to 75.3 µM), most hits filed as inhibitors; 220,000 compounds, 7.3% hits; Purified ALDH1A1, NADH fluorescence, propionaldehyde substrate; active means well fitted inhibition curve with a large enough effect, not every such curve was filed as active; inconclusive means small, poorly fitted or top-dose-only effect, or another doubt; inactive means no such curve, though single readings can be large or run the other way
Target sequence (P00352 whole entry, looked up): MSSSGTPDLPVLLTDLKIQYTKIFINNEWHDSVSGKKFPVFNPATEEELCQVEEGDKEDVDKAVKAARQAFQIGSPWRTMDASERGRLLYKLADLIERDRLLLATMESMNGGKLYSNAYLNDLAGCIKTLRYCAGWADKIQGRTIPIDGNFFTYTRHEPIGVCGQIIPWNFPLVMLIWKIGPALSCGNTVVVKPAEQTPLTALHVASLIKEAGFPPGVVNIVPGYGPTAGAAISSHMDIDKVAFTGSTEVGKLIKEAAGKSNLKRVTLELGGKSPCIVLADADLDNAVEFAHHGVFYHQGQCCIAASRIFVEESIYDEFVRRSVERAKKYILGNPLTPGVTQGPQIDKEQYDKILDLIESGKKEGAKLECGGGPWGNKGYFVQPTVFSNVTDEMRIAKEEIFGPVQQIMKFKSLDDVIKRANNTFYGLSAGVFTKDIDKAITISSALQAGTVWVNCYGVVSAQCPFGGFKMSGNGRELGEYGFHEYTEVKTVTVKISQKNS
KinaseGlo FLuc: counter-screen: inhibitors of Kinase-Glo firefly luciferase; AID 1379; Q27757; Kinase-Glo luciferase, ATP luminescence, 8 min; Potency, µM (titrated, usually from 38.3 µM), most hits filed as inhibitors; 200,000 compounds, 0.28% hits; further: nearly all actives have a fitted effect of over 60% in size
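Substrate mix (final 50 mM imidazole pH 7.2, 50 mM KCl, 7 mM MgCl2, 10 uM ATP, 0.01% Tween 20, 0.05% BSA) plus pin-tool compound, then Kinase-Glo detection mix; 8 min ambient, luminescence read.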
HPGD inh: HPGD (human) dehydrogenase inhibition; Potency, µM, usual class: inhibitors; purified HPGD, NADH fluorescence kinetic, PGE2 substrate; 150,000 compounds, 4.3% hits; P15428; AID 894; active means well fitted inhibition curve with a large enough effect, not every such curve was filed as active; inconclusive means small, poorly fitted or top-dose-only effect, or another doubt; inactive means no such curve, though single readings can be large or run the other way
Target sequence (P15428 whole entry, looked up): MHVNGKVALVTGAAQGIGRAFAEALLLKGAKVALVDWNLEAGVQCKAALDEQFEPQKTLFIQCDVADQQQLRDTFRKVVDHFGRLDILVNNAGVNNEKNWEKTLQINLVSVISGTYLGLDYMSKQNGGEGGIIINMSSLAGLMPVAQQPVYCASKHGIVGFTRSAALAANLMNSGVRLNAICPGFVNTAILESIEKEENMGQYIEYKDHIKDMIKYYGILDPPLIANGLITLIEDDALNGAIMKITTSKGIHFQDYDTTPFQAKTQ
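NADH formation kinetics: reaction with 30 uM PGE2 and 1 mM NAD+ (final), 20 nM enzyme, Tris-HCl pH 8 with Tween 20, after 15 min compound preincubation at room temperature. Fluorescence change, last versus first of five reads.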
Lamin A splicing: modulators of lamin A splicing. 200,000 compounds, 0.01% hits. Potency, µM (top dose mostly 46.1 µM), most hits filed as inhibitors. HeLa LMNA splicing GFP/RFP minigene ratio, 48 h; active means well fitted inhibition curve with a large enough effect in the signal ratio, with a control signal flat, not every such curve was filed as active; inconclusive means small, poorly fitted or top-dose-only effect, or effect the other way, or a change in a side signal; the % refers to the signal ratio
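Read-out is the ratio of GFP to DsRed2 object intensity, acquired by 488 nm laser-scanning cytometry on HeLa lamin A-EGFP minigene reporter cells. Compound incubation 48 hrs at 37 °C in Opti-MEM with 2% FBS; DMSO 0.5% final.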
IMPase Li cell: cell-permeable IMPase inhibitors with lithium potentiation; CHO-M1 cells, IP1 TR-FRET (IP-One), carbachol + lithium; Potency, µM (doses to about 59.4 µM), actives largely listed as inhibitors; 210,000 compounds, 0.35% hits; AID 1457;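 further: IP1 builds up when IMPase is blocked and the TR-FRET signal falls; nearly all actives have a fitted effect of over 50% in size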
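IP1 accumulation measured by competitive TR-FRET in lysed CHO-M1 cells after 30 min compound exposure at 37C, with a small lithium addition to potentiate weak responses. Hill-equation AC50 from ratio and donor-channel data.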
Large screens that a line does not name were inactive. Unless noted, the call rests on the fitted dose curve; in most records, active means well fitted curve in the direction sought with a large enough effect; inconclusive means small, poorly fitted or top-dose-only effect, or another doubt; inactive means no such curve, though single readings can be large; an effect the other way counts as inactive or inconclusive.

O=C(c1ccccc1)c1ccc(OCCOCCN2CCN(Cc3ccccc3)CC2)cc1	ALDH1A1 inh 18µM (no result: HPGD inh)
CC(=O)/C(=C\c1ccccc1)CC(=O)O	none
COc1ccc2c(c1)-c1nc(/N=C/c3ccc(O)cc3)sc1CC2	ALDH1A1 inh 4.5µM
Cc1ccc(S(=O)(=O)/N=C(/NC(=S)Nc2cccc(C)c2)c2ccccc2)cc1	ALDH1A1 inh 13µM, HPGD inh 20µM
COc1ccc(Cc2nnc(SCC(=O)NCc3ccco3)o2)cc1	ALDH1A1 inh inconclusive, HPGD inh 20µM
CCC(C)(C)NC(=O)Cn1c(=O)ccc2cc(S(=O)(=O)N3CCC(C)CC3)ccc21	none (no result: ALDH1A1 inh, KinaseGlo FLuc, HPGD inh, IMPase Li cell)
O=[N+]([O-])c1ccc2[nH]c(O)c(N=NC(=S)NCC3CCCO3)c2c1 (stereo not drawn)	ALDH1A1 inh 0.794µM, Lamin A splicing inconclusive
COCCSc1ccccc1C(=O)NCCc1ccccc1	ALDH1A1 inh inconclusive (no result: HPGD inh, Lamin A splicing)
O=C(Cn1nnc(-c2cc(C(F)(F)F)cc(C(F)(F)F)c2)n1)NNC(=S)Nc1ccc(Cl)cc1	ALDH1A1 inh 1.3µM (no result: KinaseGlo FLuc, HPGD inh, Lamin A splicing, IMPase Li cell)
O=C(CSc1nnc(CNC(=O)c2c(F)cccc2Cl)o1)Nc1ccc2c(c1)OCCO2	ALDH1A1 inh 17.8µM
c1ccc(-c2ccc(-c3ccccn3)nn2)nc1	ALDH1A1 inh 20µM, KinaseGlo FLuc 10µM, HPGD inh 25.1µM, Lamin A splicing inconclusive
CCCNC(=O)C1CCC(Cn2c(=O)c3sccc3n(CC(=O)NCc3ccccc3)c2=O)CC1 (stereo not drawn)	none (no result: ALDH1A1 inh, KinaseGlo FLuc, HPGD inh, IMPase Li cell)
CNC(=O)c1ccc(Nc2nnc(-c3ccc(C)c(S(=O)(=O)NCC4CCCO4)c3)c3ccccc23)cc1 (stereo not drawn)	ALDH1A1 inh inconclusive, HPGD inh 25µM
CCn1c2ccccc2c2cc(C3C(C#N)=C(N)Oc4n[nH]c(COC)c43)ccc21 (stereo not drawn)	ALDH1A1 inh 1.8µM, HPGD inh inconclusive, Lamin A splicing inconclusive
COC(=O)c1cc(-c2ccc3ccccc3c2)[nH]c(=O)c1C#N	ALDH1A1 inh inconclusive, HPGD inh inconclusive (no result: Lamin A splicing)
O=C(COc1ccc(Cl)cc1)N1CCN(c2ncccn2)CC1	none
O=C(CC1SC(=O)N(c2ccccc2)C1=O)Nc1ccccc1 (stereo not drawn)	ALDH1A1 inh 8.9µM, HPGD inh inconclusive
CCCCNC(=O)CSc1nc2ccccc2n1S(=O)(=O)c1ccc(Br)cc1	HPGD inh 2.5µM
O=C(OCc1nc2ccc(Cl)cc2n1CCO)c1ccccc1	none
Cc1cccc(NC2SC(=O)N(c3ccccc3)C2=O)c1 (stereo not drawn)	ALDH1A1 inh 1.3µM
COc1ccc(CNC(=O)C(OC(=O)c2ccco2)c2ccc(OC)cc2)cc1 (stereo not drawn)	ALDH1A1 inh 6.3µM
COc1ccc(S(=O)(=O)NCCSc2ccc(C)cc2)cc1OC	ALDH1A1 inh 5.01µM, Lamin A splicing inconclusive
CCN1CCN(CCOc2ccccc2-c2ccccc2)CC1	ALDH1A1 inh inconclusive (no result: HPGD inh)
NC(C(=O)O)c1cc(O)cc(O)c1 (stereo not drawn)	ALDH1A1 inh inconclusive (no result: KinaseGlo FLuc, HPGD inh, Lamin A splicing)
CC1CC(C)CN(c2ccc(C(=O)NCc3ccc4c(c3)OCO4)cc2[N+](=O)[O-])C1 (stereo not drawn)	ALDH1A1 inh inconclusive, HPGD inh inconclusive, Lamin A splicing inconclusive
CN(C)c1nc(Oc2ccc(OCCOc3ccccc3)nn2)nc(N(C)C)n1	Lamin A splicing inconclusive (no result: HPGD inh)
COCCn1c(SCC(=O)c2ccc3c(c2)OCCO3)nnc1-c1ccoc1C	ALDH1A1 inh 20µM, Lamin A splicing inconclusive
O=C(O)c1cccc(Cn2c(Cl)c(/C=N/NC(=O)c3cccc(O)c3)sc2=O)c1	none (no result: KinaseGlo FLuc, HPGD inh, Lamin A splicing, IMPase Li cell)
CC(=O)OC[C@@]12C(=O)[C@@H](O)[C@@H](C)[C@]3(C[C@@H](c4ccoc4)O[C@@H]3OC(C)=O)[C@H]1CCC[C@]21CO1	none (no result: Lamin A splicing)
COc1cc(CNC(=O)c2cccc(COc3ccc(Cl)cc3)c2)cc(OC)c1	Lamin A splicing inconclusive
O=C(Nc1ccc2c(c1)OCO2)c1cc(-c2cccnc2)nc2ccccc12	ALDH1A1 inh 7.9µM (no result: HPGD inh)
CCc1nc(N2CCCCC2)c2oc3ccccc3c2n1	ALDH1A1 inh 13µM, Lamin A splicing inconclusive
O=C(NC(=S)Nc1nc(-c2ccccc2)cs1)c1cccnc1	ALDH1A1 inh 8.91µM (no result: HPGD inh, Lamin A splicing)
CCOC(=O)C1=C(CC)OC(N)=C(C#N)C1c1ccc(OC)c(OC)c1OC (stereo not drawn)	none (no result: KinaseGlo FLuc, HPGD inh, Lamin A splicing)
COc1cccc2cc(C(=O)C3=C(O)C(=O)N(CCN(C)C)C3c3ccc(F)cc3)oc12 (stereo not drawn)	IMPase Li cell inconclusive
O=C(O)c1ccc(N=NNc2cccc([N+](=O)[O-])c2)cc1	none (no result: HPGD inh)
Cc1ccc(-c2nnc(Nc3ccccc3)c3ccccc23)cc1S(=O)(=O)NCC1CCCO1 (stereo not drawn)	none
CC(=O)N1CCN(C(=O)COc2ccccc2C(=O)Nc2ccccc2)CC1	none (no result: HPGD inh)
O=S(=O)(NCc1csc(-c2ccccc2)n1)c1ccc(Cl)s1	HPGD inh 18µM
CCOC(=O)c1c(C)[nH]c(-c2csc(N)n2)c1C	ALDH1A1 inh 11µM (no result: HPGD inh, Lamin A splicing)
O=C(NCc1ccccc1)c1cc2ccccc2o1	ALDH1A1 inh inconclusive, HPGD inh 18µM
COc1ccccc1-c1cc(C(F)(F)F)nc(S(=O)(=O)CCCC(=O)O)n1	HPGD inh inconclusive, Lamin A splicing inconclusive
CC1(C)Oc2ccc3ccc(=O)oc3c2CC1=O	ALDH1A1 inh inconclusive, HPGD inh inconclusive (no result: Lamin A splicing)
CCOc1ccccc1N/C(=C(/C(Cl)=C(Cl)Cl)[N+](=O)[O-])n1cncn1	ALDH1A1 inh 20µM
COc1ccc2[nH]cc(CCNc3cc(-c4ccccc4Cl)ncn3)c2c1	Lamin A splicing inconclusive (no result: KinaseGlo FLuc, HPGD inh)
Cc1nnc(NC(=O)Cn2nc(C)c3ccccc3c2=O)s1	none (no result: HPGD inh)
C=CCNC(=O)c1ccc(OC)cc1	none (no result: KinaseGlo FLuc, HPGD inh, IMPase Li cell)
COC(=O)CSc1nc2[nH]ncc2c(=O)[nH]1	none (no result: HPGD inh)
N#C/C(=C/c1ccccc1[N+](=O)[O-])c1nc(C2CC2)cs1	ALDH1A1 inh 11.2µM, HPGD inh inconclusive, Lamin A splicing inconclusive
CCN(CC)CCCN1C(=O)C(O)=C(C(=O)c2cc3ccccc3o2)C1c1ccccn1 (stereo not drawn)	IMPase Li cell 13µM
COCc1cc(C)nc(SCC(=O)N2CCC(C)CC2)c1C#N	ALDH1A1 inh 7.94µM
Cc1ccc(Cn2ncc(Cl)c(Cl)c2=O)cc1	ALDH1A1 inh 25.1µM
Cc1oc(-c2ccccc2)nc1CNC(=O)NC1CCCCC1	none (no result: ALDH1A1 inh, KinaseGlo FLuc, HPGD inh, IMPase Li cell)
Nc1ccc(N2CCCCC2)c2nonc12	ALDH1A1 inh 7.9µM (no result: HPGD inh)

Source: PubChem BioAssay
